This note sets out measurements from PubChem BioAssay.

Active and inactive are the calls of the source.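 How the source made its calls, unless noted: active means NADPH fluorescence slope more negative than the mean of all samples by about 3 SD, 99.7% confidence; inactive means the rest.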

Assay [1] is described as follows: inhibitors of TNFa-induced NFkB p65 translocation, primary screen, imaging, HUVEC, MLSMR starter and 10KST1 sets (AID 438;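 active means inhibition above 20% together with a positive visual image hit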;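 further: compound added about 3h40 before a 20 min TNFalpha stimulation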;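 on inhibition: signal is the nuclear over cytoplasmic p65 intensity ratio per well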). The note with it: HUVEC TNFa-induced p65 nuclear translocation; cell count: measured here: nuclei count (cytotoxicity indicator), at 2.08 µM; inhibition: at 2 µM, stronger effect = higher value, 0% TNFa-plus-vehicle, 100% no-TNFa wells.
The nature of assay [2]: inhibitors of mutant huntingtin aggregation, primary screen, imaging, exon1htt(103Q)mCFP cells, high-content imaging (AID 483;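 active means visual image review flags a hit and inhibition of aggregation exceeds 20%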;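 further: compound exposure lasted 3 days before fixation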;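 on nuclei count: percent of the per-plate median nuclei count of sample wells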). The note with it: exon1htt(103Q)mCFP cell line, aggregate imaging, at 2 µM; inhibition of aggregation: stronger effect = higher value; nuclei count: measured here: cell count, toxicity.
Assay [3] is described as follows: inhibitors of E-selectin induction by TNFa, primary screen, imaging, HUVEC, immunofluorescence, MLSMR starter and 10KST1 sets (AID 487;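 active means visually confirmed hit in the image check and inhibition above 20%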;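 on inhibition: signal is fraction of cell area covered by stained E-selectin grains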;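 on nuclei count: 100% = median nuclei count of all wells on the same plate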). The note with it: HUVEC TNFalpha-induced E-selectin immunofluorescence imaging, at 2 µM; inhibition: stronger effect = higher value; nuclei count: measured here: cell number, toxicity.
Assay [4] addresses Voltage-gated potassium channel subunit beta-2 (Rattus norvegicus) (UniProt P62483). Put plainly: KvBeta enzyme negative modulators, primary screen, biochemical, NADPH fluorescence (AID 622;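 active means fluorescence slope higher than the sample average by over 3 SD, cut at about -0.22 in these data, passing the limit was not always enough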;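 further: slope of raw intensity against log time taken from 70 to 1610 s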). The note with it: recombinant KvBeta, 4-cyanobenzaldehyde reduction, at 10 µM, stronger effect = higher value.
Assay [5] shares this target. In words: KvBeta positive modulators, primary screen, biochemical, NADPH fluorescence (AID 623).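 Further: fluorescence intensity change per second fitted from 20 to 320 s.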 The conditions noted are these: Recombinant KvBeta, NADPH fluorescence decrease slope, 10 min; at 10 µM; stronger effect = lower value.
Assay [6] addresses Alpha-2C adrenergic receptor (Homo sapiens) (UniProt P18825). Put plainly: modulators of alpha2C/GIRK thallium flux, primary screen, cell-based, HEK293 alpha2C/GIRK1/2 (AID 624;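 active means fluorescence slope after compound addition differing from the mean of all screened samples at 99.7% confidence, in either direction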;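 further: slope of fluorescence ratio to pre-addition baseline per second over 15 to 24 s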). The conditions noted are these: thallium flux BTC fluorescence, at 10 µM, actives lie on both sides.
Assay [7] in a line: inhibitors of Sendai virus-induced IRF3 signaling, primary screen, TLR/RLR signaling modifier project, cell-based, Sendai virus stimulus, luciferase, 10K MLSCN set (AID 602276;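 active means inhibition at or above 50% at 10 µM; inactive means inhibition below 50%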;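 further: firefly luciferase from ISG56 promoter only with Renilla not read in this screen; 0% = Sendai virus plus DMSO and 100% = medium plus DMSO without virus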). The note with it: HEK293 RL24 IRF3 luciferase reporter, at 10 µM, stronger effect = higher value.
The nature of assay [8]: inhibitors of poly I:C-induced TLR3 signaling, primary screen, cell-based, poly I:C stimulus, luciferase, 10K MLSCN set (AID 602277;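 active means inhibition of the reporter signal at or above 50%; inactive means inhibition below 50%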). The conditions noted are these: HEK293-TLR3 RL24 IRF3 luciferase reporter, at 10 µM, stronger effect = higher value. In general terms: A reporter such as luciferase makes a cellular process visible.

Sequence of Alpha-2C adrenergic receptor (Homo sapiens) (P18825 whole entry, looked up): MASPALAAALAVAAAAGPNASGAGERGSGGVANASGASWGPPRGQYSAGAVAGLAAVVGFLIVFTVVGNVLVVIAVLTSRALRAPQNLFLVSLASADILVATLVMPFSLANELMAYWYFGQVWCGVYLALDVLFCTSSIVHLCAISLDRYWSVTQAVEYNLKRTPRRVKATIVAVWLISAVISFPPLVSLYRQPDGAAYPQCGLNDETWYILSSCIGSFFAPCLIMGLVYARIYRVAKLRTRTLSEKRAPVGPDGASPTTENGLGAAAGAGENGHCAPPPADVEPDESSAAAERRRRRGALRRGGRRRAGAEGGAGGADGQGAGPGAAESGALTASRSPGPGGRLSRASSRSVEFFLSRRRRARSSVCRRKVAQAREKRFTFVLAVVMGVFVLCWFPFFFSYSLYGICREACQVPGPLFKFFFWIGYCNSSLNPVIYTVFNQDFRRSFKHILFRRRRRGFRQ
Sequence of Voltage-gated potassium channel subunit beta-2 (Rattus norvegicus) (P62483 whole entry, looked up): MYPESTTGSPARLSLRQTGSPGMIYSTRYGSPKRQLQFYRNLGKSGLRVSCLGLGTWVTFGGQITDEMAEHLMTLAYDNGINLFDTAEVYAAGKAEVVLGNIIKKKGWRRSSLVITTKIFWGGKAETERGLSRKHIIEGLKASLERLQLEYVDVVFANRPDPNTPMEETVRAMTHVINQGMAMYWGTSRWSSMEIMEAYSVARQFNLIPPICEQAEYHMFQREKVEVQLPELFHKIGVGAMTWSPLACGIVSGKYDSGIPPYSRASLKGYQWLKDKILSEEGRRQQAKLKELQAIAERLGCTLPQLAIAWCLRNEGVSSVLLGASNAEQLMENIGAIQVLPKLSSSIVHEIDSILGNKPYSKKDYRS

The term inhibition denotes the relative decrease from the control value, in per cent. For the compound `O=C(CCCOc1ccccc1)N1CCN(c2ccccn2)CC1`, the cell count in assay [1] was determined as 232. In addition, the inhibition is -4.8% (inactive) in assay [1], -18.6% (inactive) in assay [3], 2.47% (inactive) in assay [7] and -54.1% (inactive) in assay [8]. In addition, the inhibition of aggregation in assay [2] was 15.3% (inactive). Moreover, the results for the nuclei count in assay [2] and in assay [3] were 53.2% and 78%, respectively. Moreover, the fluorescence slope in assay [4] was -0.487 (inactive). Moreover, in assay [5], the NADPH fluorescence slope is -3.3e-07 (inactive). In addition, the slope in assay [6] is 0.00525 (inactive).
For the compound `COc1ccc(C)cc1S(=O)(=O)Nc1cccnc1`, in assay [1], the cell count was 283. Besides, the inhibition in assay [1] is 0.4% (inactive); in assay [3], -61.4% (inactive); in assay [7], 25.8% (inactive); in assay [8], 25.5% (inactive). In assay [2], the inhibition of aggregation was 13.9% (inactive). Further, the nuclei count in assay [2] worked out at 78.8%; in assay [3], 90%. Besides, the fluorescence slope in assay [4] was -0.475 (inactive). For the same compound, in assay [5], the NADPH fluorescence slope was -3.8e-05 (inactive). Moreover, the slope in assay [6] was 0.00515 (inactive).
With `COc1ccccc1OCC(=O)N1CCN(c2ccccc2OC)CC1`, the cell count in assay [1] came to 471. Besides, the inhibition is 3% (inactive) in assay [1], 35.1% (inactive) in assay [3], -19.3% (inactive) in assay [7] and -1.87% (inactive) in assay [8]. The inhibition of aggregation in assay [2] is 5.3% (inactive). The nuclei count in assay [2] came out at 108%; in assay [3], 107%. In addition, in assay [4], the fluorescence slope is -0.6 (inactive). Moreover, the NADPH fluorescence slope in assay [5] was -1.5e-05 (inactive). For the same compound, the slope in assay [6] was 0.00684 (inactive).
Take `Cc1c(C(=O)NCCC2=CCCCC2)oc2ccc(S(=O)(=O)N3CCC4(CC3)OCCO4)cc12`: the cell count in assay [1] is 643. Also, the inhibition was 10.9% (inactive) in assay [1], -42.7% (inactive) in assay [3], 16.2% (inactive) in assay [7] and 29.4% (inactive) in assay [8]. Also, in assay [2], the inhibition of aggregation was -35% (inactive). The nuclei count stood at 113% in assay [2] and 106% in assay [3]. For the same compound, the fluorescence slope in assay [4] was -0.413 (inactive). Further, the NADPH fluorescence slope in assay [5] is -5.5e-05 (inactive). Further, in assay [6], the slope was 0.00783 (inactive).
`COc1cc(NC2c3ccccc3C(=O)N2c2ccc(C)cn2)cc(OC)c1OC` (centres undefined): in assay [1], the cell count is 619. Also, the inhibition was 5.5% (inactive) in assay [1], -7.5% (inactive) in assay [3], -30.9% (inactive) in assay [7] and -44.7% (inactive) in assay [8]. The inhibition of aggregation in assay [2] is 11.3% (inactive). Also, the nuclei count in assay [2] was 85.2%; in assay [3], 109%. In addition, the fluorescence slope in assay [4] is -0.593 (inactive). For the same compound, the NADPH fluorescence slope in assay [5] is 1.6e-05 (inactive). In addition, the slope in assay [6] is 0.00732 (inactive).
On to `COCCNC(=O)C1CCCN(c2ncccn2)C1` (centres undefined), for which the cell count in assay [1] was 648. Further, the inhibition was 7.5% (inactive) in assay [1], 98.1% (active) in assay [3], 14.2% (inactive) in assay [7] and 20.8% (inactive) in assay [8]. Besides, in assay [2], the inhibition of aggregation was 5.6% (inactive). In addition, the nuclei count in assay [2] came out at 100%; in assay [3], 76.1%. Further, in assay [4], the fluorescence slope is -0.539 (inactive). Moreover, in assay [5], the NADPH fluorescence slope is -6.8e-05 (inactive). Moreover, the slope in assay [6] was 0.00583 (inactive).
Turning to `CCOC(=O)N1CCC(Nc2nc3ccccc3n3cnnc23)CC1`, the cell count in assay [1] turned out to be 501. The inhibition is -6.9% (inactive) in assay [1], -35.1% (inactive) in assay [3], 7.19% (inactive) in assay [7] and 18.1% (inactive) in assay [8]. Besides, the inhibition of aggregation in assay [2] was -21.2% (inactive). Further, the nuclei count in assay [2] was 59.5%; in assay [3], 117%. Besides, the fluorescence slope in assay [4] is -0.581 (inactive). In addition, in assay [5], the NADPH fluorescence slope is -8.8e-06 (inactive). The slope in assay [6] was 0.00645 (inactive).
Regarding `COCCOC(=O)c1[nH]c2c(c1C)C(=O)CC(c1ccco1)C2` (centres undefined), the cell count in assay [1] is 930. The inhibition in assay [1] is 12.1% (inactive); in assay [3], -169% (inactive); in assay [7], 14.2% (inactive); in assay [8] it was 77.7% (active). In assay [2], the inhibition of aggregation was -345% (inactive). In addition, the nuclei count came to 2.7% in assay [2] and 95.8% in assay [3]. Further, in assay [4], the fluorescence slope is -0.568 (inactive). In addition, the NADPH fluorescence slope in assay [5] is -6.8e-06 (inactive). For the same compound, the slope in assay [6] is 0.00646 (inactive).
With `O=C(Nc1nc(-c2ccc(S(=O)(=O)N3CCCC3)cc2)cs1)C1COc2ccccc2O1` (centres undefined), the cell count in assay [1] was 731. Also, the inhibition was 3.6% (inactive) in assay [1], 24% (inactive) in assay [3], 7.86% (inactive) in assay [7] and 2.65% (inactive) in assay [8]. The inhibition of aggregation in assay [2] is -24.6% (inactive). Further, the values for the nuclei count in assay [2] and in assay [3] were 91.5% and 81.4%, respectively. Also, the fluorescence slope in assay [4] is -0.413 (inactive). The NADPH fluorescence slope in assay [5] is -2.5e-05 (inactive). In addition, in assay [6], the slope is 0.00956 (active).
`O=C(Sc1nnnn1C1CCCCC1)c1cccs1`: the cell count in assay [1] stood at 242. For the same compound, the inhibition in assay [1] is 13.8% (inactive); in assay [3] it was -291% (inactive); in assay [7] it was 15.9% (inactive); in assay [8] it was 13.5% (inactive). In addition, the inhibition of aggregation in assay [2] was 7.4% (inactive). Moreover, the figures for the nuclei count in assay [2] and in assay [3] were 91.3% and 129%, respectively. Also, the fluorescence slope in assay [4] was -0.317 (inactive). The NADPH fluorescence slope in assay [5] is 1.5e-05 (inactive). In assay [6], the slope was 0.00618 (inactive).
For `O=C(NCCc1c[nH]c2ccccc12)c1ccc(S(=O)(=O)NCc2ccco2)cc1`, in assay [1], the cell count is 398. Also, the inhibition in assay [1] is 9.3% (inactive); in assay [3], -42.9% (inactive); in assay [7], 15.3% (inactive); in assay [8], 30.7% (inactive). Further, the inhibition of aggregation in assay [2] is 14.7% (inactive). For the same compound, the nuclei count in assay [2] was 89.6%; in assay [3] it was 98.6%. In addition, the fluorescence slope in assay [4] is -0.578 (inactive). Also, in assay [5], the NADPH fluorescence slope is -2.7e-05 (inactive). Further, the slope in assay [6] was 0.00486 (inactive).
`O=C(CSc1nc2ccsc2c(=O)n1NC(=O)c1ccccc1)Nc1nccs1`: the cell count in assay [1] worked out at 414. Further, the inhibition in assay [1] was 3.2% (inactive); in assay [3], -134% (inactive); in assay [7], -7.17% (inactive); in assay [8] it was 0.179% (inactive). The inhibition of aggregation in assay [2] was 4% (inactive). In addition, the nuclei count in assay [2] amounted to 98.2%; in assay [3], 101%. Further, the fluorescence slope in assay [4] was -0.342 (inactive). Besides, the NADPH fluorescence slope in assay [5] was -7e-06 (inactive). Also, the slope in assay [6] is 0.00492 (inactive).
Take `CCCC(=O)Nc1ccccc1-c1nnn(CC(=O)Nc2ccc(OC)cc2)n1`: in assay [1], the cell count worked out at 674. Further, the inhibition in assay [1] is 21.5% (inactive); in assay [3], -36.7% (inactive); in assay [7] it was 14.1% (inactive); in assay [8] it was 13.7% (inactive). Further, in assay [2], the inhibition of aggregation is -11.7% (inactive). Moreover, the figures for the nuclei count in assay [2] and in assay [3] were 115% and 83.3%, respectively. The fluorescence slope in assay [4] is -0.36 (inactive). Moreover, the NADPH fluorescence slope in assay [5] was 1e-05 (inactive). The slope in assay [6] is 0.0062 (inactive).
As for `Cc1nnc(SCc2nc3ccccc3s2)n1-c1ccccc1`, the cell count in assay [1] was determined as 394. The inhibition in assay [1] is -1% (inactive); in assay [3], -324% (inactive); in assay [7] it was 13.8% (inactive); in assay [8], -17.5% (inactive). Further, in assay [2], the inhibition of aggregation is -14.1% (inactive). In addition, the nuclei count in assay [2] is 83.9%; in assay [3], 153%. In addition, in assay [4], the fluorescence slope is -0.317 (inactive). Further, the NADPH fluorescence slope in assay [5] is 7.5e-06 (inactive). In addition, the slope in assay [6] was 0.005 (inactive).
